Compound activity (PubChem)
The list is not random: actives were taken first. Their share in the collection is about 11%.
OTUD3 block: inhibitors of human OTUD3 deubiquitinase. AID 1645858, 2021. OTU domain-containing protein 3 (Homo sapiens), Q5T2D3. purified OTUD3, Ub-rhodamine fluorescence, 2 h. inhibition, % at 25 µM. 47,000 tested, 0.7% active
USP28 block: inhibitors of human USP28 deubiquitinase. purified USP28, Ub-rhodamine cleavage fluorescence, 30 min. Ubiquitin carboxyl-terminal hydrolase 28 (Homo sapiens), Q96RU2. 47,000 tested, 3% active. inhibition, % at 25 µM
USP17 inh: inhibitors of human USP17 deubiquitinase | 47,000 tested, 6.5% active | inhibition, % at 50 µM | purified USP17, Ub-rhodamine cleavage fluorescence, 3 h
Target sequence (A8MUK1 whole entry, looked up): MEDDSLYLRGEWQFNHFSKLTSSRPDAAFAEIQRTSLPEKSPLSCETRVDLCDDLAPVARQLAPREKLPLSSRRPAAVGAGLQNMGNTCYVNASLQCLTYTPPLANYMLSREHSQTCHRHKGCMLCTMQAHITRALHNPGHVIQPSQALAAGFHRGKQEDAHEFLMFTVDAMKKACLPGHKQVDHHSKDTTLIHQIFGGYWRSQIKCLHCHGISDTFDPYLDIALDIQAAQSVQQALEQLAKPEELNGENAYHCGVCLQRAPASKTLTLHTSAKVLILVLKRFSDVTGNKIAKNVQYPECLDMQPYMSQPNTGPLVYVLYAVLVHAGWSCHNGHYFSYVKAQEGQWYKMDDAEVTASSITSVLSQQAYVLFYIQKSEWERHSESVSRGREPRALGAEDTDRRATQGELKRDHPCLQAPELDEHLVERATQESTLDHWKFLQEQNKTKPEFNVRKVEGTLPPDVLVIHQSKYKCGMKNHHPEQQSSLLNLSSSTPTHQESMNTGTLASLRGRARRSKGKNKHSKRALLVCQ
USP30 block: inhibitors of human USP30 deubiquitinase | 47,000 tested, 5.3% active | AID 1645860, 2021 | purified USP30, Ub-rhodamine cleavage fluorescence | inhibition, % at 25 µM
Starred values were filed as active, the others as inactive; . = not tested or not shown. No stated cut-off is given here; in the data, active means inhibition above about 30%; inactive means the rest.

SMILES | OTUD3 block | USP28 block | USP17 inh | USP30 block
Cc1ccc(-c2cc(C(=O)Nc3ccc(S(N)(=O)=O)cc3)[nH]n2)c(O)c1 | 3 | 48* | 39* | 32*
Cc1cccc(NC(=O)CSc2nnc(-c3n[nH]c4c3CCC4)n2N)c1C | 11 | 9 | 67* | 38*
Nc1c(-c2nc(-c3ccccc3Cl)no2)nnn1-c1ccc(Cl)cc1 | 4 | 20 | 43* | 40*
O=C(CCN1C(=O)[C@@H]2Cc3ccccc3CN2C1=O)Nc1cccc(F)c1 | 0 | -3 | -23 | -8
Cn1c(=O)n(CC(=O)OCc2ccccc2)c(=O)c2c1nc1oc(C(C)(C)C)cn12 | -9 | -12 | -7 | -24
Cc1c(-c2ccccc2)nn2c1NC(=O)CC2C(=O)Nc1ccc2c(c1)OCO2 (stereo not drawn) | -11 | -2 | 47* | -16
Cc1ccc(NC(=O)C2CCN(C(=O)c3cc(-c4ccncc4)n[nH]3)CC2)cc1Cl | 39* | 37* | 63* | 63*
Cc1oc(-c2ccccc2F)nc1CS(=O)(=O)CC(=O)NCc1ccccc1Cl | 16 | 10 | 46* | 26
CCOC(=O)c1noc2ncnc(N3CCC(c4ccccc4)C3)c12 (stereo not drawn) | 16 | 20 | 3 | 28
Cc1ccc(OCC(=O)Nc2ccc3c(c2)CN(C(=O)c2ccco2)CC3)cc1 | 30 | 50* | 51* | 43*
O=C(c1ccccc1)N1CCCCCC1C1CCN(Cc2nnnn2-c2ccccc2)CC1 (stereo not drawn) | -28 | -24 | -14 | -42
CC(NC(=O)c1ccccc1)c1nc2ccccc2n1CC(=O)Nc1ccc2c(c1)OCO2 (stereo not drawn) | 10 | 15 | 54* | 49*
COc1ccc(NS(=O)(=O)c2ccc(N3CCCC3)c(NC(=O)/C=C/c3ccccc3)c2)cc1 | 2 | 20 | 36* | 23
Cc1nc(-c2ccccn2)sc1C(=O)N1CCC[C@]2(C)NC(=O)CCC[C@H]12 | -2 | -5 | -9 | -11
O=C(NCCc1nc2ccccc2[nH]1)c1cc(-c2ccccc2)n(C2CCS(=O)(=O)C2)n1 (stereo not drawn) | -5 | -15 | -6 | -11
O=c1c2ccsc2nc2n1CCN(Cc1cccc(F)c1F)CC2 | 6 | 6 | 4 | 2
O=c1[nH]c(C2CCN(S(=O)(=O)c3ccc(S(=O)(=O)NC4CCCC4)cc3)CC2)nc2c1nnn2Cc1cccc(Cl)c1 | 2 | 38* | 23 | 59*
Nc1c(-c2ccccn2)nsc1C(=O)N1CCN(c2ccccc2)CC1 | 11 | 6 | 2 | 8
COc1ccccc1OCCSc1nnc(-c2ccc3c(c2)OCCCO3)n1C | 19 | 11 | 9 | 18
CCn1ccc(C(=O)N2CCCCC2c2nnc(-c3nccc4ccccc34)o2)n1 (stereo not drawn) | 2 | 3 | 0 | 6
Cc1ccc(C2C3=C(CC(c4ccc(Cl)cc4)CC3=O)Nc3ccccc3N2C(=O)c2ccccc2)cc1 (stereo not drawn) | 5 | 15 | 28 | 36*
Cc1cccc(CNC(=O)C2CCN(C(=O)c3cc(-c4ccncc4)n[nH]3)CC2)c1 | 5 | 0 | 8 | 17
Cc1ccc(-c2ccc(C#N)c(SCc3ccccc3)n2)cc1 | 0 | -1 | -1 | 14
Cc1ccc(CNC(=O)CCCn2c(=O)c3sccc3n(CC(=O)Nc3cc(Cl)ccc3C)c2=O)cc1 | 40* | 55* | 74* | 21
O=C(NC1CCCC1)c1ccc(-c2ccc(S(=O)(=O)NCc3ccccc3)cc2)cc1 | 13 | 23 | 19 | 41*
SMILES | OTUD3 block | USP28 block | USP17 inh | USP30 block
COc1ccc(-n2c(SCC(=O)N3CCCC3)nc3n[nH]c(C)c3c2=N)cc1 | -4 | -4 | 17 | -11
CCC(=O)N(C1CCOCC1)C1CCN(S(=O)(=O)c2ccc(C)cc2C)CC1 | -3 | -11 | -12 | -3
Cc1cc(C)n2nc(NCc3cccc(Cl)c3)nc2n1 | 4 | 32* | 0 | 10
CC(=O)Nc1cccc(C(=O)N(Cc2ccco2)C2(C(=O)Nc3c(C)cccc3C)CCCCC2)c1 | -10 | -4 | -7 | -7
CCn1c(=O)c(N2CCC(C(=O)NCCCN3CCCCC3C)CC2)nc2cccnc21 (stereo not drawn) | 6 | 5 | 4 | 7
C[C@@H](c1ccccc1)N1C(=O)N[C@@H](CCC(=O)Nc2ccc3c(c2)OCO3)C1=O | 2 | 0 | 22 | -6
Cc1cccc(CNC(=O)c2ccc(N3C(=O)C(C)CS3(=O)=O)cc2Cl)c1 (stereo not drawn) | 1 | 6 | 1 | -12
COc1cccc(CNC(=O)CC(c2cccc(F)c2)n2cccc2)c1 (stereo not drawn) | 7 | 3 | -22 | 4
COC(=O)c1cccnc1-n1c(=O)c2cccnc2n(CC(=O)Nc2ccc(Cl)cc2F)c1=O | 0 | 3 | 0 | 0
OCCNc1nc(-c2ccccc2)nc2c1oc1ccccc12 | 7 | 18 | 60* | 71*
Cc1ccnc(NS(=O)(=O)c2ccc(NC(=O)c3ccc(S(=O)(=O)N(C)Cc4ccccc4)cc3)cc2)n1 | 1 | -30 | . | -57
